Paper PMC7862700, “An all-to-all approach to the identification of sequence-specific readers for epigenetic DNA modifications on cytosine”

Key:
Assay in all cases: DAPPL (digital affinity profiling via proximity ligation, sequencing); 10 mM Tris-HCl pH 7.5, 50 mM NaCl, 1 mM DTT, 4% glycerol, room temperature, 30 min; GST-TFs on glutathione beads, 16-mer random dsDNA library, 0.1% formaldehyde crosslink after washing; high values mean tight binding
FLI1 = biological target: T1, FLI1 (Homo sapiens, UniProt Q01543 1-452); conditions: protein: recombinant; tags: N-terminal GST; dsDNA, one strand shown
T1 sequence: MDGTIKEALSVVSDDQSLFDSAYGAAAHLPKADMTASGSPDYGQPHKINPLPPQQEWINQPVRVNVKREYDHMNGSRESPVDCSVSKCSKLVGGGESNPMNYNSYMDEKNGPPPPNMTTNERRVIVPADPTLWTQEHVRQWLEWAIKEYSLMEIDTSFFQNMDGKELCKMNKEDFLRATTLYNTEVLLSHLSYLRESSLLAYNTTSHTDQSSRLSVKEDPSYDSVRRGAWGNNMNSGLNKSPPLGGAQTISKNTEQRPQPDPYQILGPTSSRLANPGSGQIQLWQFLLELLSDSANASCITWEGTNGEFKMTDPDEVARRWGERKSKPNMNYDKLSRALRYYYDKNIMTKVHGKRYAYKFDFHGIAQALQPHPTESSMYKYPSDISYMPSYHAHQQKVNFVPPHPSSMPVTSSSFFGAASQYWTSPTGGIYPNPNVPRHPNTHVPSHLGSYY
Summary of the method: (§1)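 Human transcription factors were made in yeast as GST fusions, captured on glutathione beads and barcoded with DNA. With a tag-only sample included, the pool was incubated with 200 nmole of a random double-stranded 16-mer DNA library in Tris/NaCl/DTT/glycerol buffer at room temperature for 30 min, then crosslinked with 0.1% formaldehyde after washing, ligated by proximity, amplified and sequenced. For binding signal, each hexamer's read frequency for a factor is divided by its frequency for the tag-only sample.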

ELK1 = biological target: T2, ELK1 (Homo sapiens, UniProt P19419 1-428); conditions: protein: recombinant; tags: N-terminal GST; dsDNA, one strand shown
T2 sequence: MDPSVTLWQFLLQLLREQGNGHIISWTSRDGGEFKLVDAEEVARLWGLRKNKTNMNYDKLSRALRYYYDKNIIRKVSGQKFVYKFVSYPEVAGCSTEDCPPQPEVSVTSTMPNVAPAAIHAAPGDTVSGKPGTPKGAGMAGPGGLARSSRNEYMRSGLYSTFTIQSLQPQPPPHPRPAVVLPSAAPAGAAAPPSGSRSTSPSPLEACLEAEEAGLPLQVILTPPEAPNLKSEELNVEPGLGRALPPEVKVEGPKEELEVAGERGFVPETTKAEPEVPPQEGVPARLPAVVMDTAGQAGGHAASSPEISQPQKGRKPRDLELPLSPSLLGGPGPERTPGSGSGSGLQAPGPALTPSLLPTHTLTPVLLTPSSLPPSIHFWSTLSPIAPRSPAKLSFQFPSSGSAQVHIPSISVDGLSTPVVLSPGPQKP
Summary of the method: as §1

GABPA = biological target: T3, GABPA (Homo sapiens, UniProt Q06546 1-454); conditions: protein: recombinant; tags: N-terminal GST; dsDNA, one strand shown
T3 sequence: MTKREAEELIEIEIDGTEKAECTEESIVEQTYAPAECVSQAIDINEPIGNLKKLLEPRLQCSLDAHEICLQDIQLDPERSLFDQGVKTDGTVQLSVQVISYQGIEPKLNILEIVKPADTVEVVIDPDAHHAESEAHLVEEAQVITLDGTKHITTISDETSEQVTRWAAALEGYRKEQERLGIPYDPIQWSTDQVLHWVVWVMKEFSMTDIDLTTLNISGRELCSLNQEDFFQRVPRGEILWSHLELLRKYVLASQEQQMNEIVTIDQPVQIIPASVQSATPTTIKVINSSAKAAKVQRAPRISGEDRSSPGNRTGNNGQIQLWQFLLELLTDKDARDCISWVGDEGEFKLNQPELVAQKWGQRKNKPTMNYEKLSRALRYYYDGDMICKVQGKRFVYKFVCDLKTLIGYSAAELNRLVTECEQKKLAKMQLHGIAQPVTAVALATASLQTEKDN
Summary of the method: as §1

ERG = biological target: T4, ERG (Homo sapiens, UniProt P11308 1-479); conditions: protein: recombinant; tags: N-terminal GST; dsDNA, one strand shown
T4 sequence: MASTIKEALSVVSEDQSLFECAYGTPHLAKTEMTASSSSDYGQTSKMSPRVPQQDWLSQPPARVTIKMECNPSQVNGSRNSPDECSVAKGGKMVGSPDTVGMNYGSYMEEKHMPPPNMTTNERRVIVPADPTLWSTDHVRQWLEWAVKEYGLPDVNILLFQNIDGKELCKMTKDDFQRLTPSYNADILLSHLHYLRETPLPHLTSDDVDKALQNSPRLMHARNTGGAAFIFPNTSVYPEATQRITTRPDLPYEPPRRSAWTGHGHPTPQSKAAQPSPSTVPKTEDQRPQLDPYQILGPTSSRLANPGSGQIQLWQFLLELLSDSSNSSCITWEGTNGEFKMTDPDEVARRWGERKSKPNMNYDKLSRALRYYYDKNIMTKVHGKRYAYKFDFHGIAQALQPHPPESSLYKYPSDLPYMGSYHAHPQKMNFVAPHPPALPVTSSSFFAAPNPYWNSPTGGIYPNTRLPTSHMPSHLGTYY
Summary of the method: as §1

ELF1 = ELF1 (Homo sapiens, UniProt P32519 1-619); conditions: protein: recombinant; tags: N-terminal GST; dsDNA, one strand shown
Chain of ELF1 (P32519 whole entry): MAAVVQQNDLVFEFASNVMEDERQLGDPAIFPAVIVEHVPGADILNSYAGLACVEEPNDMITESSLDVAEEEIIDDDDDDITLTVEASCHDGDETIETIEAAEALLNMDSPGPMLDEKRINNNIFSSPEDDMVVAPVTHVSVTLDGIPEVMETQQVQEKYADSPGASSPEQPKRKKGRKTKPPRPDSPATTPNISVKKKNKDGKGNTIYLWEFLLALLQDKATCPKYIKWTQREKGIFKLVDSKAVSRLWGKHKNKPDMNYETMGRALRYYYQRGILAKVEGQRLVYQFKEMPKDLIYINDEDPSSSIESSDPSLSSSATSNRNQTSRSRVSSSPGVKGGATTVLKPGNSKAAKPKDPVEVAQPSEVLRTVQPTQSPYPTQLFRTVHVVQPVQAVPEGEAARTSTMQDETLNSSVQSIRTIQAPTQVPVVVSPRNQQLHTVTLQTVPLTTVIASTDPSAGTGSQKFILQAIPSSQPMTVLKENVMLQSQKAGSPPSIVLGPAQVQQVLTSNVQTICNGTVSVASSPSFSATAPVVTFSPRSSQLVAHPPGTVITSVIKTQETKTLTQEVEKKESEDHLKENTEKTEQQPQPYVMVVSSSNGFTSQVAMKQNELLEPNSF
Summary of the method: as §1

EHF = biological target: T5, EHF (Homo sapiens, UniProt Q9NZC4 1-300); conditions: protein: recombinant; tags: N-terminal GST; dsDNA, one strand shown
T5 sequence: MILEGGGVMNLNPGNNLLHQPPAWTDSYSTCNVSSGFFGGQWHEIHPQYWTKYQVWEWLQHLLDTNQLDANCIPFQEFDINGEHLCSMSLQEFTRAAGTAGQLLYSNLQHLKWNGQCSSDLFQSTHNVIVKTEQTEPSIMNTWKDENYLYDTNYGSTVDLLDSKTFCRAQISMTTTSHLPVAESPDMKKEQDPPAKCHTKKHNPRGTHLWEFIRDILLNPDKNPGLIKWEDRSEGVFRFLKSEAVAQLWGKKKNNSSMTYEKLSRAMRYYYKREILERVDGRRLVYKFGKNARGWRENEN
Summary of the method: as §1

SPI1 = SPI1 (Homo sapiens, UniProt P17947 1-270); conditions: protein: recombinant; tags: N-terminal GST; dsDNA, one strand shown
Summary of the method: as §1

SPIB = SPIB (Homo sapiens, UniProt Q01892 1-262); conditions: protein: recombinant; tags: N-terminal GST; dsDNA, one strand shown
Chain of SPIB (Q01892 whole entry): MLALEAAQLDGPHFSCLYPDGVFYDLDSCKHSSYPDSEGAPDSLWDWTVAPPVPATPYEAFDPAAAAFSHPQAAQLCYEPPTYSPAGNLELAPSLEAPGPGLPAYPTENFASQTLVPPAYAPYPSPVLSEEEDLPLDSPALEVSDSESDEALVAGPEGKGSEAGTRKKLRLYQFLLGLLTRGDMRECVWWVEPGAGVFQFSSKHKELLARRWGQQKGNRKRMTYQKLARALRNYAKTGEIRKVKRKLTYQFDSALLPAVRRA
Summary of the method: as §1

ELK3 = biological target: T6, ELK3 (Homo sapiens, UniProt P41970 1-407); conditions: protein: recombinant; tags: N-terminal GST; dsDNA, one strand shown
T6 sequence: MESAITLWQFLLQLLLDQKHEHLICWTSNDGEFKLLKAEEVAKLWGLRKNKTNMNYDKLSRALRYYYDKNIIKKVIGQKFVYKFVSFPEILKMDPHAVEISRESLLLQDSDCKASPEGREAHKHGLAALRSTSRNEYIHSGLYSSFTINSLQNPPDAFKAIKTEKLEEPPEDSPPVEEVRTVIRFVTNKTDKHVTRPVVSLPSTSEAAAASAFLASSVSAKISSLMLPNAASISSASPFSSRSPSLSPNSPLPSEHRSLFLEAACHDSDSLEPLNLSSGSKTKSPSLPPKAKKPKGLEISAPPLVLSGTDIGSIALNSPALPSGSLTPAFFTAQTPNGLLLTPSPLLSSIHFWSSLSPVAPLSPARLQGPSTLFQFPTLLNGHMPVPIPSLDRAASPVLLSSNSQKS
Summary of the method: as §1

FEV = biological target: T7, FEV (Homo sapiens, UniProt Q99581 1-238); conditions: protein: recombinant; tags: N-terminal GST; dsDNA, one strand shown
T7 sequence: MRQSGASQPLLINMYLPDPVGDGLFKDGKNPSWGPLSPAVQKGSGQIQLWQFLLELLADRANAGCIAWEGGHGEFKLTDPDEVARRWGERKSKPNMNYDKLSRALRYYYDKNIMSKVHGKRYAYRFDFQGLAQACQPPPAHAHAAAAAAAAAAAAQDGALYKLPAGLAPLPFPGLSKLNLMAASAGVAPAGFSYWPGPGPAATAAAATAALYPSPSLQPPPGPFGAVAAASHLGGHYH
Summary of the method: as §1

ETV5 = ETV5 (Homo sapiens, UniProt P41161 1-510); conditions: protein: recombinant; tags: N-terminal GST; dsDNA, one strand shown
Chain of ETV5 (P41161 whole entry): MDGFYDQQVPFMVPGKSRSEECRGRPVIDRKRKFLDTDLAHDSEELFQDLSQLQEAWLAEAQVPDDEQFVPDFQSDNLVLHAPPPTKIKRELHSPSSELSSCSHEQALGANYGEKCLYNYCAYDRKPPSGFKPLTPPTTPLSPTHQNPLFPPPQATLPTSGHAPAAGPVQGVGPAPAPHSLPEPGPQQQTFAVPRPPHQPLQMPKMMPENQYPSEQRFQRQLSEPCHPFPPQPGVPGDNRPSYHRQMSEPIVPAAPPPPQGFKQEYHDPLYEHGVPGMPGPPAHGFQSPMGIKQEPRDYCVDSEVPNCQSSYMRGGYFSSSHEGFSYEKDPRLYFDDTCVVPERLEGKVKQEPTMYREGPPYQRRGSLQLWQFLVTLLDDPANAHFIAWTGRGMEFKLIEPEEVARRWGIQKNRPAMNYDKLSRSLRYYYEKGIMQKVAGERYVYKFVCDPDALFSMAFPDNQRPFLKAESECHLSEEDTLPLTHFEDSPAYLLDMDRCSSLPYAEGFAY
Summary of the method: as §1

HSF1 = HSF1 (Homo sapiens, UniProt Q00613 1-529); conditions: protein: recombinant; tags: N-terminal GST; chain copies: 3; dsDNA, one strand shown
Chain of HSF1 (Q00613 whole entry): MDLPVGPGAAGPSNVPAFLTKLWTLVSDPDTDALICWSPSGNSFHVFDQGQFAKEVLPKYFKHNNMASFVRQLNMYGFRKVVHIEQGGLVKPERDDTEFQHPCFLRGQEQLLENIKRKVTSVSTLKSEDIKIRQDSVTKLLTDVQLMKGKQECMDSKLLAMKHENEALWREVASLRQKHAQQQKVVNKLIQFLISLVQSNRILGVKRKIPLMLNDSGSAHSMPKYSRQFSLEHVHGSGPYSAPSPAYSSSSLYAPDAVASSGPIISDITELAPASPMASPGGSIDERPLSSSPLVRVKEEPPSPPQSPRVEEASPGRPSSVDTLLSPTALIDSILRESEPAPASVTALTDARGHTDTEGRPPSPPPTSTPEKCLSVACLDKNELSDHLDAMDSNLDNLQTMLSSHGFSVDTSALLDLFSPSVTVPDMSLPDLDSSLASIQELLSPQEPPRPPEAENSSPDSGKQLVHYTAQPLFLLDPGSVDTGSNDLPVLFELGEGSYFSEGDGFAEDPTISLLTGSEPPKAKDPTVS
Summary of the method: as §1

SPIC = biological target: T8, SPIC (Homo sapiens, UniProt Q8N5J4 1-248); conditions: protein: recombinant; tags: N-terminal GST; dsDNA, one strand shown
T8 sequence: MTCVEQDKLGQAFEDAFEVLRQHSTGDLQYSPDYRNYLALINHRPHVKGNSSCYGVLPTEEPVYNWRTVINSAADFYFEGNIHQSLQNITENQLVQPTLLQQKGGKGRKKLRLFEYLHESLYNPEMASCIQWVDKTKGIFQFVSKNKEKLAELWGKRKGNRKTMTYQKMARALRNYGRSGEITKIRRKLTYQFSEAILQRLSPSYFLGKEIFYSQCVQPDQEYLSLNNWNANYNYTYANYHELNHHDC
Summary of the method: as §1

ELF4 = ELF4 (Homo sapiens, UniProt Q99607 1-663); conditions: protein: recombinant; tags: N-terminal GST; dsDNA, one strand shown
Chain of ELF4 (Q99607 whole entry): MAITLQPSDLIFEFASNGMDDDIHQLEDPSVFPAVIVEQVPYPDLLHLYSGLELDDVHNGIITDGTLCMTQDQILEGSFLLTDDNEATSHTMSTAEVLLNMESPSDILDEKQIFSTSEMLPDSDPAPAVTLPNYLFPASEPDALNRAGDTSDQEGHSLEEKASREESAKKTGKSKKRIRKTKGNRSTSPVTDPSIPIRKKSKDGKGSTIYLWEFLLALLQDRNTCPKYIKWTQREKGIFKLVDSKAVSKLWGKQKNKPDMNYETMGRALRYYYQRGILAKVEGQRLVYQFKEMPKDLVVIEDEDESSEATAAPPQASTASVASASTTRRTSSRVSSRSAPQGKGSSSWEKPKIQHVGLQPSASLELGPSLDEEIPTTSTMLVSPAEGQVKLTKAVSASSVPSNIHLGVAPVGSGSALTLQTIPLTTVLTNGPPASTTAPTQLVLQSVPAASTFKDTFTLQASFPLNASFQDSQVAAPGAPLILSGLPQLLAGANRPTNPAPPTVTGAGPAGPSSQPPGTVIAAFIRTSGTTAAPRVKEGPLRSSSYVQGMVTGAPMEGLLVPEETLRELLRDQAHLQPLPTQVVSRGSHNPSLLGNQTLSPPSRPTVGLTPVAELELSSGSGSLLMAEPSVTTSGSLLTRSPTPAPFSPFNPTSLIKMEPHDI
Summary of the method: as §1

ELK4 = biological target: T9, ELK4 (Homo sapiens, UniProt P28324-2 1-405); conditions: protein: recombinant; tags: N-terminal GST; dsDNA, one strand shown
T9 sequence: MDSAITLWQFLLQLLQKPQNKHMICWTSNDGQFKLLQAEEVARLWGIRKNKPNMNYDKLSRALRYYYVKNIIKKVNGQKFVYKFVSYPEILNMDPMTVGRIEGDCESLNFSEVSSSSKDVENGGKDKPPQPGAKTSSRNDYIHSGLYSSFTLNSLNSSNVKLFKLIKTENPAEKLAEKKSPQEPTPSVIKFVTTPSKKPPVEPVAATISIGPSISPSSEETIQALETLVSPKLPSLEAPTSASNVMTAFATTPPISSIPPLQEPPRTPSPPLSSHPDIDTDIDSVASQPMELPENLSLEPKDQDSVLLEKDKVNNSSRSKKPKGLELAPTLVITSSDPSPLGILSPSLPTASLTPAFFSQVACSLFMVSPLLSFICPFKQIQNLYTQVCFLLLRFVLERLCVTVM
Summary of the method: as §1

ETV2 = biological target: T10, ETV2 (Homo sapiens, UniProt O00321 1-342); conditions: protein: recombinant; tags: N-terminal GST; dsDNA, one strand shown
T10 sequence: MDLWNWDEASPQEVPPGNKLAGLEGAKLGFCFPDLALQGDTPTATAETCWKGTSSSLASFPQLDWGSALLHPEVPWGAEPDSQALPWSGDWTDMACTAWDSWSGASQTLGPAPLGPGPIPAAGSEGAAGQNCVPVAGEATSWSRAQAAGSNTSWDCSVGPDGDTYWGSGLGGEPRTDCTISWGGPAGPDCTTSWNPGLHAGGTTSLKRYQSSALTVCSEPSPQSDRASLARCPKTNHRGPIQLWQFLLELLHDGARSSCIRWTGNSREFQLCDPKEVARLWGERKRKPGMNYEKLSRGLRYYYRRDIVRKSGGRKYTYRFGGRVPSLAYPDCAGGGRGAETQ
Summary of the method: as §1

ELF3 = biological target: T11, ELF3 (Homo sapiens, UniProt P78545 1-371); conditions: protein: recombinant; tags: N-terminal GST; dsDNA, one strand shown
T11 sequence: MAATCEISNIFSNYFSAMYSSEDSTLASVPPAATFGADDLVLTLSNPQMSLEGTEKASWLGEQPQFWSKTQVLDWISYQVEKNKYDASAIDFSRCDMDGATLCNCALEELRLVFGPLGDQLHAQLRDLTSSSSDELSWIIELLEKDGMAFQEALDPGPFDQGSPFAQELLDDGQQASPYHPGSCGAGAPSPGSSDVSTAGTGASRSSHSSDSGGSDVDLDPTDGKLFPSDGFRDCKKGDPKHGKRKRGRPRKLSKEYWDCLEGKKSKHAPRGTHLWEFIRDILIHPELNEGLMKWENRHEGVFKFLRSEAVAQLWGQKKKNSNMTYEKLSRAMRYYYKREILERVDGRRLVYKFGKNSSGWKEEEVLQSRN
Summary of the method: as §1

CRX = CRX (Homo sapiens, UniProt O43186 1-299); conditions: protein: recombinant; tags: N-terminal GST; dsDNA, one strand shown
Chain of CRX (O43186 whole entry): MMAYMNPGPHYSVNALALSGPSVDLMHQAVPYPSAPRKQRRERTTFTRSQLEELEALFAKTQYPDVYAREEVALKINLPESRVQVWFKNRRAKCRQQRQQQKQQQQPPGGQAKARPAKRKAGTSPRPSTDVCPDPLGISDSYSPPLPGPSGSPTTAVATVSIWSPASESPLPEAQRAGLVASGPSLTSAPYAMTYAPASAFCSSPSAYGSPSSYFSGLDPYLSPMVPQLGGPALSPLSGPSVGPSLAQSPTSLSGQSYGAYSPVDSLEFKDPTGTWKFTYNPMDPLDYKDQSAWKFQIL
Summary of the method: as §1

ETV1 = ETV1 (Homo sapiens, UniProt P50549 1-477); conditions: protein: recombinant; tags: N-terminal GST; dsDNA, one strand shown
Chain of ETV1 (P50549 whole entry): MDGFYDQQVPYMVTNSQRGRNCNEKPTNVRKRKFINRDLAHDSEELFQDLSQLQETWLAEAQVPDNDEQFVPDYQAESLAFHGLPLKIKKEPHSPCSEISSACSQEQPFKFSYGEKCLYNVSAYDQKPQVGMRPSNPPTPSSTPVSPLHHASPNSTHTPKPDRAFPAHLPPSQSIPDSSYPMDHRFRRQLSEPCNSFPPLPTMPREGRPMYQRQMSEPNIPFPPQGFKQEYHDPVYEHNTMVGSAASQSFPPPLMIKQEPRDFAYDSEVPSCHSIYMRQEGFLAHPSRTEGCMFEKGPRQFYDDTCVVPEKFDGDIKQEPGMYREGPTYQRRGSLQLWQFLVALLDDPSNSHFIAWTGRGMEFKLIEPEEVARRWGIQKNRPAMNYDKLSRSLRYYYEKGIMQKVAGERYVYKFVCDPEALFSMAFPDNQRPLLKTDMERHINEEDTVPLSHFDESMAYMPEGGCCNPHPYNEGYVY
Summary of the method: as §1

CTACCC was tested, and the binding signal (FLI1) was 1.27 fold enrichment (6-mer frequency, TF over GST control), the binding signal (ELK1) was 1.32 fold enrichment (6-mer frequency, TF over GST control) and the binding signal (GABPA) was 1.4 fold enrichment (6-mer frequency, TF over GST control). For the same sequence, the binding signal (ERG) was 1.36 fold enrichment (6-mer frequency, TF over GST control), the binding signal (ELF1) was 1.33 fold enrichment (6-mer frequency, TF over GST control) and the binding signal (EHF) was 1.27 fold enrichment (6-mer frequency, TF over GST control). For the same sequence, the binding signal (SPI1) was 1.31 fold enrichment (6-mer frequency, TF over GST control), the binding signal (SPIB) was 1.34 fold enrichment (6-mer frequency, TF over GST control) and the binding signal (ELK3) was 1.31 fold enrichment (6-mer frequency, TF over GST control). The binding signal (FEV) was 1.26 fold enrichment (6-mer frequency, TF over GST control), the binding signal (ETV5) was 1.28 fold enrichment (6-mer frequency, TF over GST control) and the binding signal (HSF1) was 1.04 fold enrichment (6-mer frequency, TF over GST control). The binding signal (SPIC) was 1.47 fold enrichment (6-mer frequency, TF over GST control), the binding signal (ELF4) was 1.36 fold enrichment (6-mer frequency, TF over GST control) and the binding signal (ELK4) was 1.23 fold enrichment (6-mer frequency, TF over GST control). The binding signal (ETV2) was 1.29 fold enrichment (6-mer frequency, TF over GST control), the binding signal (ELF3) was 1.3 fold enrichment (6-mer frequency, TF over GST control) and the binding signal (CRX) was 1.08 fold enrichment (6-mer frequency, TF over GST control). For the same sequence, the binding signal (ETV1) was 1.26 fold enrichment (6-mer frequency, TF over GST control).
